Where a name gives a salt, the structure may show the parent alone.
Test system: WPMY1-ACTB-RAB5A
Assay: lowest phenotypically active concentration; higher = less potent
Conditions: treatment time: 24 h
Procedure, shortened: (§1)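 Cells from fifteen gene-edited reporter lines (A549, HepG2 and WPMY1) were treated for 24 h at 0.3, 1, 3 or 9 µM and imaged live, four wells per condition. Features were normalised per well to solvent control wells. A condition deviated if ≥3 of 4 wells passed the 95th percentile of control Euclidean distances and was reproducible if its median replicate Pearson correlation beat the 95th percentile of non-replicates; phenotypic activity needed both.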

`CC[C@H](C)[C@H](NC(=O)OCc1ccccc1)C(=O)N[C@@H](CCC(=O)OC(C)(C)C)C(=O)N[C@@H](C)C(=O)N[C@H](C=O)CC(C)C` and `COc1cc2ncn(-c3cc(OCc4ccccc4C(F)(F)F)c(C(N)=O)s3)c2cc1OC` cannot be ordered by “lowest phenotypically active concentration” value: ≤ 0.3 µM for the first, ≤ 0.3 µM for the second.

`CCN1CCN(C(c2cccnc2)c2cc(Cl)c3cccnc3c2O)CC1` (stereo not drawn) and `CCN1CCN(c2ccc(Nc3cc(N(C)C(=O)Nc4c(Cl)c(OC)cc(OC)c4Cl)ncn3)cc2)CC1` are the same in “lowest phenotypically active concentration” value: 9 µM for the first, 9 µM for the second.

`CCOc1cc(N2CCC(O)CC2)ccc1Nc1ncc2c(n1)N(C)c1ccccc1C(=O)N2C` and `CC(C)CCN1c2nc(Nc3cc(F)c(O)c(F)c3)ncc2N(C)C(=O)C1C` (stereo not drawn) are the same in “lowest phenotypically active concentration” value: 3 µM for the first, 3 µM for the second.

First: Cc1c2oc3c(C)ccc(C(=O)NC4C(=O)NC(C(C)C)C(=O)N5CCCC5C(=O)N(C)CC(=O)N(C)C(C(C)C)C(=O)OC4C)c3nc-2c(C(=O)NC2C(=O)NC(C(C)C)C(=O)N3CCCC3C(=O)N(C)CC(=O)N(C)C(C(C)C)C(=O)OC2C)c(N)c1=O (stereo not drawn) [Actinomycin D]
Second: COc1cc2c(NC3CCN(C(C)C)CC3)nc(C3CCCCC3)nc2cc1OCCCN1CCCC1
The “lowest phenotypically active concentration” value of the first is lower: ≤ 0.3 µM for the first, 1 µM for the second.

Compared with `NCCNS(=O)(=O)c1cccc2cnccc12` [H-9 dihydrochloride], `N#Cc1c(NC(=O)c2cccc3ccccc23)sc2c1CCCC2` is lower in “lowest phenotypically active concentration” value: 9 µM for the first, ≤ 0.3 µM for the second.

`CN1C/C(=C/c2ccc(B(O)O)cc2)C(=O)/C(=C/c2ccc(B(O)O)cc2)C1` and `Oc1ccc(Nc2nc(-c3ccc(Cl)cc3)cs2)cc1` are the same in “lowest phenotypically active concentration” value: 3 µM for the first, 3 µM for the second.

First: Nc1ccn([C@@H]2O[C@H](CO)[C@@H](O)C2(F)F)c(=O)n1 [gemcitabine]
Second: Nc1cc(C(F)(F)F)c(-c2cc(N3CCOCC3)nc(N3CCOCC3)n2)cn1 [buparlisib]
The “lowest phenotypically active concentration” value of the first is lower: ≤ 0.3 µM for the first, 3 µM for the second.

First: CCN(CC)CCCC(C)Nc1ccnc2cc(Cl)ccc12 (stereo not drawn) [chloroquine]
Second: COc1cc2nccc(Oc3ccc(NC(=O)NC4CC4)c(Cl)c3)c2cc1C(N)=O [lenvatinib]
The “lowest phenotypically active concentration” value of the first is 3-fold higher: 3 µM for the first, 1 µM for the second.

First: O=c1cc(-c2cccc3c2Sc2ccccc2S3)oc(N2CCOCC2)c1
Second: CCN1CCN(c2cc(-c3ccc(F)cc3)c3c(n2)CCCCCC3)CC1 [blonanserin]
The “lowest phenotypically active concentration” value of the first is 3-fold lower: 3 µM for the first, 9 µM for the second.

In the case of `COc1cc([C@@H]2c3cc4c(cc3[C@@H](O[C@@H]3O[C@@H]5CO[C@@H](C)O[C@H]5[C@H](O)[C@H]3O)[C@H]3COC(=O)[C@H]23)OCO4)cc(OC)c1O` [etoposide], the “lowest phenotypically active concentration” value is reported as 1 µM.

Test system: WPMY1-CANX-COX4
Assay: as above
Conditions: treatment time: 24 h
Procedure, shortened: as §1

Compared with `CC[C@H](C)[C@H](NC(=O)OCc1ccccc1)C(=O)N[C@@H](CCC(=O)OC(C)(C)C)C(=O)N[C@@H](C)C(=O)N[C@H](C=O)CC(C)C`, `COc1cc2ncn(-c3cc(OCc4ccccc4C(F)(F)F)c(C(N)=O)s3)c2cc1OC` is higher in “lowest phenotypically active concentration” value: ≤ 0.3 µM for the first, 1 µM for the second.

Compared with `CCN1CCN(C(c2cccnc2)c2cc(Cl)c3cccnc3c2O)CC1` (stereo not drawn), `CCOc1cc(N2CCC(O)CC2)ccc1Nc1ncc2c(n1)N(C)c1ccccc1C(=O)N2C` is 3-fold lower in “lowest phenotypically active concentration” value: 9 µM for the first, 3 µM for the second.

Going from `Cc1c2oc3c(C)ccc(C(=O)NC4C(=O)NC(C(C)C)C(=O)N5CCCC5C(=O)N(C)CC(=O)N(C)C(C(C)C)C(=O)OC4C)c3nc-2c(C(=O)NC2C(=O)NC(C(C)C)C(=O)N3CCCC3C(=O)N(C)CC(=O)N(C)C(C(C)C)C(=O)OC2C)c(N)c1=O` (stereo not drawn) [Actinomycin D] to `COc1cc2c(NC3CCN(C(C)C)CC3)nc(C3CCCCC3)nc2cc1OCCCN1CCCC1`, the “lowest phenotypically active concentration” value rises from ≤ 0.3 µM to 1 µM.

Compared with `N#Cc1c(NC(=O)c2cccc3ccccc23)sc2c1CCCC2`, `O=c1cc(-c2cccc3c2Sc2ccccc2S3)oc(N2CCOCC2)c1` is higher in “lowest phenotypically active concentration” value: ≤ 0.3 µM for the first, 9 µM for the second.

First: CN1C/C(=C/c2ccc(B(O)O)cc2)C(=O)/C(=C/c2ccc(B(O)O)cc2)C1
Second: C/C(=C/c1ccc(C(=O)O)cc1)c1ccc2c(c1)C(C)(C)CCC2(C)C
The “lowest phenotypically active concentration” value of the first is 3-fold lower: 3 µM for the first, 9 µM for the second.

First: Nc1ccn([C@@H]2O[C@H](CO)[C@@H](O)C2(F)F)c(=O)n1 [gemcitabine]
Second: CC(C)CCN1c2nc(Nc3cc(F)c(O)c(F)c3)ncc2N(C)C(=O)C1C (stereo not drawn)
The “lowest phenotypically active concentration” value of the first is lower: ≤ 0.3 µM for the first, 3 µM for the second.

`Oc1ccc(Nc2nc(-c3ccc(Cl)cc3)cs2)cc1` and `CCN(CC)CCCC(C)Nc1ccnc2cc(Cl)ccc12` (stereo not drawn) [chloroquine] are the same in “lowest phenotypically active concentration” value: 3 µM for the first, 3 µM for the second.

First: Cc1nc(NC(=O)N2CCC[C@H]2C(N)=O)sc1-c1ccnc(C(C)(C)C(F)(F)F)c1 [alpelisib]
Second: Cc1nc(NC(=O)N2CCC[C@H]2C(N)=O)sc1-c1csc(C(C)(C)C)n1
The “lowest phenotypically active concentration” value of the first is 3-fold lower: 3 µM for the first, 9 µM for the second.

Compared with `Cc1ccc(S(=O)(=O)/C=C/C#N)cc1`, `COc1cc([C@@H]2c3cc4c(cc3[C@@H](O[C@@H]3O[C@@H]5CO[C@@H](C)O[C@H]5[C@H](O)[C@H]3O)[C@H]3COC(=O)[C@H]23)OCO4)cc(OC)c1O` [etoposide] is 9-fold lower in “lowest phenotypically active concentration” value: 9 µM for the first, 1 µM for the second.

`Nc1cc(C(F)(F)F)c(-c2cc(N3CCOCC3)nc(N3CCOCC3)n2)cn1` [buparlisib] was tested, and the “lowest phenotypically active concentration” value was 1 µM.

From the supplement of paper PMC7411054
